PMC4336329 (PLoS ONE, 2015)
The campaign covered roughly 310,000 compounds. About 14,000 (4.5%) showed an effect of 50% or more. The effect is printed as a negative number. The list comes from a sample in which strong results are over-represented; it also holds similar structures and randomly drawn compounds.

target: human ether-à-go-go-related gene (hERG) potassium channel (human, UniProt Q12809); experiment: primary screen, population patch clamp on CHO cells stably expressing hERG; higher = less effect of the substance
Sequence (Q12809 whole entry, looked up): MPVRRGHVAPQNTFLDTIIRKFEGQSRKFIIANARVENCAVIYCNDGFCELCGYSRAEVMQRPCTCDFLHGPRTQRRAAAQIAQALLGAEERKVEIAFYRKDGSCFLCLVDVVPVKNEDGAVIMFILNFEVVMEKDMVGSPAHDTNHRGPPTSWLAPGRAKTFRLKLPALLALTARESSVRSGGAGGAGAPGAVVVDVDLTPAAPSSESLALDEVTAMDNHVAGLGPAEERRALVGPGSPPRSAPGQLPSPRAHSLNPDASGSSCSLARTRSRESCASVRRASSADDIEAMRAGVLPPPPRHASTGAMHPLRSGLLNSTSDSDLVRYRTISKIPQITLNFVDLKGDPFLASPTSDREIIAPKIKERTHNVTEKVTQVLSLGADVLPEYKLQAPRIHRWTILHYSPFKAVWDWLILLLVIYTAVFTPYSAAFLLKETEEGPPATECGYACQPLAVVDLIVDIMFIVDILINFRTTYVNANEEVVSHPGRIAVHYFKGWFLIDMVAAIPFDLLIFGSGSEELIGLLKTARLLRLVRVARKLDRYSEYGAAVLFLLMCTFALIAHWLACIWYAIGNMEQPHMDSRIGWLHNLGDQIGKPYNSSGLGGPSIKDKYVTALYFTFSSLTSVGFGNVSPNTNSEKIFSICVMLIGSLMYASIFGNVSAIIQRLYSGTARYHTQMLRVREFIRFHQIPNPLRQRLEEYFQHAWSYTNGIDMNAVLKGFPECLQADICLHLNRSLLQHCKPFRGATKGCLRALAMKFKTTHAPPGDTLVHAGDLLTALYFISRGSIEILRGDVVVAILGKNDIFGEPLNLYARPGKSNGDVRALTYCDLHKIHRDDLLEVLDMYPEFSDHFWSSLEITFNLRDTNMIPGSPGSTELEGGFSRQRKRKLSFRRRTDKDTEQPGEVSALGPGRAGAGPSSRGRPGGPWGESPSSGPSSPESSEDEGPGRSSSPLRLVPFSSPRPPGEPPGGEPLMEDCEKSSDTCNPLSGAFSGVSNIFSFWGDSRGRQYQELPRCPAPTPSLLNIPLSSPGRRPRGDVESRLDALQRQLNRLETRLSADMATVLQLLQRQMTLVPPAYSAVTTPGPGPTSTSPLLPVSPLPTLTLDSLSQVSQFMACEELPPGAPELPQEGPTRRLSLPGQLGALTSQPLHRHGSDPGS
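Further: peak tail current of the secondary pulse compared with the same well before compound.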

| Compound | hERG current change (%, negative = inhibition) at 10uM [%] |
| --- | --- |
| CCOC(=O)c1c(NC(=O)CC2Nc3ccccc3NC2=O)sc(C)c1C (stereo not shown) | 10.6 |
| N#Cc1ccccc1OCC(=O)OCC(=O)N1CCN(C(=O)c2ccco2)CC1 | 3.22 |
| Cc1cccc(C(=O)NCCN2CCN(c3ccccc3)CC2)c1.Cl | -37.1 |
| COC(=O)COc1ccc(/C=C2/NC(=O)N(CC(=O)OC)C2=O)cc1 | 12.3 |
| COc1ccccc1CNC(=O)N1CCN(c2ccccc2C)CC1 | 6.36 |
| O=C(NCc1ccncc1)c1cncc(Br)c1 | 10.1 |
| O=C(NCc1ccccc1)/C(=C/c1ccc([N+](=O)[O-])cc1)NC(=O)c1ccco1 | -62.7 |
| c1ccc2c(c1)OCCOCCOCCOCCOCCOc1ccccc1OCCOCCOCCO2 | -59.2 |
| Cl.c1ccc(CN2C3=NCCCN3c3ccccc32)cc1 | -57.5 |
| Cc1sc2ncn(CC(=O)NCC(=O)N3CCC4(CC3)OCCO4)c(=O)c2c1C | -4.54 |
| COc1ccccc1N1CCN(C2CCCN(Cc3ccc(Cl)cc3)C2)CC1 (stereo not shown) | -41.1 |
| CCCN(CC(=O)Nc1ccccc1C)C(=O)CSc1ccccc1C | 7.42 |
| O=C(Nc1cc([N+](=O)[O-])ccc1F)C1CC1 | -4.7 |
| Cc1cccc(Nc2cc(C)nc3ccccc23)c1.Cl | -65.4 |
| Cc1ccc(S(=O)(=O)NNC(=O)c2csnn2)cc1 | 1.7 |
| Cc1cc(C)c2nc(C)cc(Nc3ccc(C(=O)N4CCOCC4)cc3)c2c1 | -43.8 |
| COc1ccccc1C(C#N)c1cccc(Cl)n1 (stereo not shown) | 0.219 |
| NS(=O)(=O)c1cccc(NC(=O)CSc2nnc(C3CC3)n2C2CC2)c1 | 8.95 |
| Cc1ccc(NC(=O)CSc2nnc(CNC(=O)c3c(F)cccc3Cl)o2)cc1 | 3.28 |
| CCCN1CCN(C(=O)c2ccc(-c3ccc([N+](=O)[O-])cc3)o2)CC1 | -78.1 |
| CCCCCn1c(C)c2c(OCC)cccc(=O)c2c1C | -69 |
| COc1ccc(OCC(O)Cn2c(=N)n(Cc3ccccc3)c3ccccc32)cc1.Cl (stereo not shown) | -73.5 |

| Compound | hERG current change (%, negative = inhibition) at 10uM [%] |
| --- | --- |
| CSc1cccc(NC(=O)C2CCCN(c3ncnc4c3nc3n4CCCCC3)C2)c1 (stereo not shown) | -47.9 |
| COc1ccccc1NC(=O)CCS(=O)(=O)c1cc2c(cc1Cl)NC(=O)CO2 | 1.94 |
| Cc1ccccc1C(CC(=O)c1cccs1)C(C#N)C#N (stereo not shown) | 20.2 |
| Cc1ccc(/C(N)=N/OC(=O)C(C)c2ccc([N+](=O)[O-])cc2)cc1 (stereo not shown) | -4.62 |
| CC(NC(=O)Nc1nnc(C(F)(F)F)s1)(C(F)(F)F)C(F)(F)F | -7.61 |
| CCCCNC(=O)c1cccc(NC(=O)C(=O)c2ccccc2NC(C)=O)c1 | -19.1 |
| COc1ccccc1C(=O)NNC1=NS(=O)(=O)c2ccccc21 | 20.3 |
| O=C(COc1cccc2cccnc12)Nc1ccccc1N1CCOCC1 | -37.7 |
| CSc1nc(C)cc(C)c1C(N)=O | 8.49 |
| CC(CNC(=O)c1ccc(C#N)cc1)NC(=O)c1ccc(C#N)cc1 (stereo not shown) | -76.6 |
| COc1ccc(-n2c(SCC(=O)N3CCN(c4ccccc4)CC3)nc3c(c2=O)SCC3)cc1 | -70 |
| COc1cc2c(cc1OC)C1(CCCC1)CNC2c1ccc([N+](=O)[O-])cc1.Cl (stereo not shown) | -50 |
| COc1cc(C(=O)NCCN2CCCC2)cc(OC)c1OC.Cl | 9.26 |
| COc1ccc2c(C(=O)c3ccc(C)cc3)n(CCC(N)=O)[n+]([O-])c2c1 | -6.56 |
| CCOC(=O)C1CCN(S(=O)(=O)Cc2ccc(Cl)cc2)CC1 | 1.25 |
| COc1ccc(CC2(CO)CCN(C/C=C/c3ccccc3OC)CC2)cc1 | -72.8 |
| COc1cc(C(=O)NCc2cccnc2)ccc1OCC(=O)Nc1cccc(C(F)(F)F)c1 | 3.13 |
| COc1cc(C(=O)N/N=C/c2coc3ccc(Cl)cc3c2=O)ccc1O | 14.2 |
| O=C1CN=C(c2ccccc2)c2ccccc2N1 | 8.11 |
| Cn1c(=O)c2c([nH]c(=S)n2CCCc2ccccc2)n(C)c1=O | 15.5 |
| O=C(COC(=O)c1ccccc1N1C(=O)C2C3CCC(C3)C2C1=O)c1ccccc1 (stereo not shown) | 1.28 |
| O=C(COC(=O)CSc1ccc([N+](=O)[O-])cc1)NCCc1ccccc1 | 5.52 |

| Compound | hERG current change (%, negative = inhibition) at 10uM [%] |
| --- | --- |
| Cc1cccc(N2CCc3c2nc2ccc(Br)cc2c3N)c1.Cl | 6.56 |
| Cc1cccc(/C(N)=N/OC(=O)COc2ccc(Cl)c(C)c2)c1 | 13.2 |
| Cl.Fc1ccccc1CNCCC(Cc1ccccc1)c1ccc2c(c1)OCO2 (stereo not shown) | -50.6 |
| O=C(C(=C1N(Cc2ccc(Cl)nc2)CCN1Cc1ccc(Cl)nc1)[N+](=O)[O-])C(Cl)Cl | -26.6 |
| CCCCCn1nc(C)c(/C=N/NC(=O)c2ccoc2C)c1C | -43.8 |
| O=C(O)c1ccccc1C1Nc2ccccc2C(=O)N1CCCN1CCOCC1 (stereo not shown) | 18.4 |
| CC(C)OCCCNC(=O)c1ccc2c(=O)n(Cc3ccc4c(c3)OCO4)c(=S)[nH]c2c1 | 21.3 |
| Nn1c(SCc2ccccc2)nnc1C1CCCCC1 | 7.68 |
| Cc1nn(C(C)c2n[nH]c(=S)n2-c2ccc(F)cc2)c(C)c1[N+](=O)[O-] (stereo not shown) | 13.3 |
| Cc1ccc(C(=O)NC(C)c2ccc(-n3ccnc3)cc2)cc1S(=O)(=O)N1CCOCC1 (stereo not shown) | -65.1 |
| Cc1ccc(/C=N/NC(=O)CN2CCN(Cc3ccccc3Cl)CC2)o1 | -23.5 |
| O=C(Nc1ccnn1C1CCN(C2CCCCC2)CC1)c1ccccc1 | -25.8 |
| CN(CCNC(=O)C1CC(=O)N(c2ccc(F)c(Cl)c2)C1)Cc1ccccc1 (stereo not shown) | -52.5 |
| Cc1ccccc1S(=O)(=O)N1CC(C(=O)O)=CC[C@H]1c1ccc(Cl)cc1 | 15.8 |
| COc1ccc(C(CNC(=O)CNC(=O)c2cccc(Cl)c2)N2CCCC2)cc1 (stereo not shown) | -33.8 |
| O=C(CSc1nc(=O)n(CCCN2CCOCC2)c2c1CCCC2)Nc1ccc(F)cc1 | -43.7 |
| Cc1ccc(N)c(N)c1 | 6.61 |
| Cl.c1ccc(CNc2c3c(nc4ccccc24)CCC3)cc1 | -75.3 |
| O=C(NCc1cccnc1)c1cccc2c1C(=O)N(Cc1cccnc1)C2 | -11 |
| CN(C)CCNC(=O)Cn1ccc2cc(S(=O)(=O)N3CCCCCC3)ccc21 | -25.4 |
| Cc1ccc(C(=O)Cn2c(=N)n(CCN3CCOCC3)c3ccccc32)cc1.[Br-] | -59.9 |
| CN(CC(=O)Nc1ccc(F)cc1)C(=O)c1cc([N+](=O)[O-])ccc1N1CCOCC1 | -24.9 |

| Compound | hERG current change (%, negative = inhibition) at 10uM [%] |
| --- | --- |
| Cc1cc(C)c[n+](CC(=O)c2c(C)cc(C)c([N+](=O)[O-])c2C)c1.[Br-] | -68.6 |
| CSc1nnc(NC(=O)c2cccc(S(=O)(=O)N3CCOCC3)c2)s1 | -5 |
| O=C(CNC(=O)c1ccccc1)N/N=C/C=C/c1ccccc1 | -1.96 |
| O=C1[C@@H]2[C@H](C(=O)N1Cc1cccnc1)[C@H]1C=C[C@@H]2C1 | -3.89 |
| Cc1cccc(NS(=O)(=O)c2ccc3c(c2)NC(=O)CO3)c1C | 3.88 |
| COc1ccccc1CNC(=O)c1ccc(OC(C)C)cc1 | 17.6 |
| O=C(NCc1cccnc1)C1CC(=O)N(c2ccc(F)cc2)C1 (stereo not shown) | -15.1 |
| N/C(Cc1ccc([N+](=O)[O-])cc1)=N\OC(=O)c1ccco1 | -26.8 |
| CCC(=O)Nc1cc(-c2nn(CC(=O)N3CCCCC3)c(=O)c3ccccc23)ccc1N1CCOCC1 | 3.05 |
| CN1CCN(C(=O)CSc2nc(-c3cccs3)ccc2C#N)CC1 | -4.44 |
| CCN(CC)CC(=O)NN(Cc1ccccc1)c1ccccc1.O=C(O)C(=O)O | -73.6 |
| N#CCCn1c(=S)[nH]c2ccccc21 | 12.9 |
| CCOc1ccc(N(CC(=O)N2CCN(Cc3ccccc3)CC2)S(C)(=O)=O)cc1 | -12.2 |
| Cc1cc(OCc2cccc(S(=O)(=O)N3CCOCC3)c2)ccc1Cl | -9.12 |
| Cc1cc(/C=N/NC(=O)c2nn(C)cc2Cl)c(C)n1-c1cccc(Br)c1 | 8.09 |
| COc1ccc(NC2=C(NC(C)=O)C(=O)c3ccccc3C2=O)cc1 | 13.5 |
| N=c1sccn1CC(=O)Nc1cc(S(=O)(=O)N2CCCCC2)ccc1Cl | -62.5 |
| CCN(CC)C(=O)COc1cc(C)c(Cl)c(C)c1 | -5.91 |
| O=C(NCCOc1ccc(Cl)cc1)c1cccc(S(=O)(=O)N2CCCC2)c1 | -51.8 |
